GC-B act: GC-B (human) receptor activation; AID 1920062; HEK293-GC-B cells, CNP EC30, cGMP TR-FRET; 0% at EC30 CNP, 100% saturating CNP; activation, % at 10 µM; P20594; 0.11% of 370,000 active;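 active = activation at 10 µM reaching about 35% in either raw or pattern-adjusted values, limit read from the data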
NadD inh: blocks S. aureus nicotinate mononucleotide adenylyltransferase. purified NadD enzyme, colorimetric absorbance read-out. inhibition, % at 20 µM. AID 602399. 0.78% of 360,000 active; in the data active = inhibition above about 26%
Neddyl block: cullin neddylation inhibition. inhibition, % at 25 µM. P61081+Q13564. TR-FRET cullin neddylation, biochemical. 0.58% of 360,000 active; in the data active = inhibition above about 36%
NPR1 activator: GC-A (human) enzyme activation | P16066 | HEK293 GC-A cells, cGMP TR-FRET, EC30 ANP; 0% at EC30 ANP, 100% saturating ANP | activation, % at 10 µM | 0.14% of 370,000 active | AID 1671463; in the data active = activation above about 40%
Target sequence (P16066 whole entry, looked up): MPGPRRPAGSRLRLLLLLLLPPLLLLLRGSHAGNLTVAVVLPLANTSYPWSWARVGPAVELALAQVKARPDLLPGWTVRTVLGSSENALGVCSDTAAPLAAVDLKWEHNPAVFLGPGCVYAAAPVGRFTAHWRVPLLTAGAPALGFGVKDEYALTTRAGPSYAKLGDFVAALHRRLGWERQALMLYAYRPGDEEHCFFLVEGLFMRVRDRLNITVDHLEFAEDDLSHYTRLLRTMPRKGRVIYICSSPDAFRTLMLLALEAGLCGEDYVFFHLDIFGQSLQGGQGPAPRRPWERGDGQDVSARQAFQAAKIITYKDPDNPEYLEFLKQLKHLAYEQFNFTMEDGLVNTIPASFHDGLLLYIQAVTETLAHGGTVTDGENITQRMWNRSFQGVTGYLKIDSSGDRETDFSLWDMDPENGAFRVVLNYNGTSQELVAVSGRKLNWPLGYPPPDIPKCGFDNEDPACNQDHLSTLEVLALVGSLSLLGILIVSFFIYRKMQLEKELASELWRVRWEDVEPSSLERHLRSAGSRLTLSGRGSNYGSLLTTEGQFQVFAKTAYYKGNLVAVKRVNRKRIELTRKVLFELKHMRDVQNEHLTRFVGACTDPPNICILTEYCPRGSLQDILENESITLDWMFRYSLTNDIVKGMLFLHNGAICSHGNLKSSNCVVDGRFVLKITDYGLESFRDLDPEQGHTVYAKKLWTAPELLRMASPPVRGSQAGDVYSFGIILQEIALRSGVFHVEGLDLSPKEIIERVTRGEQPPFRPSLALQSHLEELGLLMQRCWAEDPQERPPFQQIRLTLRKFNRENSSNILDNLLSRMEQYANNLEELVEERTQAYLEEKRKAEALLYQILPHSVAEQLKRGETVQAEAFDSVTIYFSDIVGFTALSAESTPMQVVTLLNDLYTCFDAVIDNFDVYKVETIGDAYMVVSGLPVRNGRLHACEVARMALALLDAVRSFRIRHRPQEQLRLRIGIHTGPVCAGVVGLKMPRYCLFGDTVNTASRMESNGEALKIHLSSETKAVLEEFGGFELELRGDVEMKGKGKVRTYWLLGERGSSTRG
NadD conf: confirmation of Staphylococcus aureus NadD inhibitors; shares compounds with NadD inh; purified S. aureus NadD, colorimetric enzyme assay; inhibition, % at 20 µM; 13% of 2,000 active; in the data active = inhibition mostly above about 42%, no sharp cut-off; inactive = mostly below about 42%
Numbers stand for hits. Only some compounds are listed: those with a hit (about 1.5% of all), similar ones and a draw of the others.

For C=CCN1C(=O)c2n[nH]c(COC)c2C1c1ccc(F)cc1 (configuration not stated) the results were GC-B act inactive and NPR1 activator inactive.
`O=C(Nc1cccc(S(=O)(=O)N2CCCCC2)c1)c1c2c(nc3ccccc13)CCN(Cc1ccccc1)C2` gave GC-B act inactive, NadD inh 30.0, Neddyl block inactive, NPR1 activator inactive and NadD conf inactive.
For COC(CNC(=O)[C@H](Cc1c[nH]c2ccccc12)NC1(C(=O)NC2CCCCC2)CCCCC1)OC the results were GC-B act inactive and NPR1 activator inactive.
Screening O=[N+]([O-])c1ccc(N/N=C/c2sc(N3CCOCC3)nc2-c2ccccc2)c(S(=O)(=O)Nc2ccc(Cl)cc2)c1 returned GC-B act inactive, NadD inh 58, Neddyl block inactive, NPR1 activator inactive and NadD conf inactive.
Screening COc1cccc(C(=O)Oc2c(Br)cc(Br)cc2/C=N/NC(=O)c2cc(C)[nH]n2)c1 returned GC-B act inactive, NadD inh 42.1, Neddyl block inactive, NPR1 activator inactive and NadD conf inactive.
Screening Cc1nn(Cc2c(Cl)cccc2Cl)c(C)c1NC(=O)c1cn(-c2ccccc2)nc1-c1ccccc1 returned NadD inh 34, Neddyl block inactive and NadD conf inactive.
For Nc1nc2c(ncn2[C@@H]2O[C@H](C(=O)NCC3CCCCC3)[C@@H](O)[C@H]2O)c(=O)[nH]1 the results were GC-B act inactive and NPR1 activator inactive.
NC(=S)NN=C1c2cc(Cl)ccc2-c2c1cc(Cl)cc2[N+](=O)[O-] was read as NadD inh 35, Neddyl block inactive and NadD conf inactive.
For CCN(CC)C(=O)[C@H]1C[C@@H]2[C@H](C[C@@H](c3ccccc3)[C@H]1C)N(c1ccc(F)cc1)C(=O)N2C/C=C(\C)CCC=C(C)C the results were GC-B act inactive and NPR1 activator inactive.
For COc1ccc(C(=O)Nc2ccc(N3CCCC3)cc2)cc1 the results were GC-B act inactive, NadD inh 40, Neddyl block inactive, NPR1 activator inactive and NadD conf inactive.
`C[C@H](CO)N1C[C@H](C)[C@@H](CN(C)S(=O)(=O)c2ccc(F)cc2)Oc2ncc(Br)cc2C1=O` gave GC-B act inactive and NPR1 activator inactive.
For N#Cc1nc(-c2ccco2)oc1N1CCCC1 the results were GC-B act inactive, NadD inh inactive and NPR1 activator inactive.
Cc1ccn2cc(-c3ccc(NS(=O)(=O)c4ccccc4)cc3)nc2c1 was read as GC-B act inactive, NadD inh inactive, Neddyl block inactive and NPR1 activator inactive.
`Cn1c2ccccc2c2ccc3c(c21)C(=O)C=CC3=O` gave GC-B act inactive, NadD inh inactive, Neddyl block inactive and NPR1 activator inactive.
Cc1ccc(/C=N/NC(=O)CSc2nc3ccccc3c(=O)n2-c2ccccc2C)s1 was read as GC-B act inactive, NadD inh 50, Neddyl block inactive, NPR1 activator inactive and NadD conf inactive.
c1ccc(CN(Cc2ccccc2)C(c2ccnc3ccccc23)c2nnnn2-c2ccc3c(c2)OCCO3)cc1 (configuration not stated) was read as GC-B act inactive, NadD inh 40.3, Neddyl block inactive, NPR1 activator inactive and NadD conf inactive.
Screening Cn1c(SCC(=O)c2ccc(-c3ccccc3)cc2)nnc1-c1ccco1 returned GC-B act inactive, NadD inh 32, Neddyl block inactive, NPR1 activator inactive and NadD conf inactive.
For COc1cccc(C2c3c(-c4cc(Cl)c(C)cc4O)n[nH]c3C(=O)N2Cc2cccnc2)c1 (configuration not stated) the results were GC-B act inactive, NadD inh 47.1, Neddyl block inactive, NPR1 activator inactive and NadD conf 43.4.
For N#C/C(=C/c1ccc(-c2cccc([N+](=O)[O-])c2)o1)C(=O)Nc1nc(-c2cccs2)cs1 the results were GC-B act inactive, NadD inh 45.6, Neddyl block inactive, NPR1 activator inactive and NadD conf inactive.
`CCc1nnc(NS(=O)(=O)c2ccc(N=Cc3c(C)[nH]n(-c4ccc(Cl)cc4)c3=O)cc2)s1` gave GC-B act inactive, NadD inh 30.5, Neddyl block inactive, NPR1 activator inactive and NadD conf 47.2.
For N[C@@H](Cc1ccc(O)c(O)c1)C(=O)O the results were GC-B act inactive, NadD inh inactive, Neddyl block inactive and NPR1 activator inactive.
`CC1=CC(C)(C)n2c(O)c(C3=NC(=S)NC3=O)c3cc(OC(=O)c4cccc5ccccc45)cc1c32` gave GC-B act inactive, NadD inh 55.5, Neddyl block inactive, NPR1 activator inactive and NadD conf inactive.
Screening O=C(CN1CCCCC1)Nc1nnc(-c2ccccc2)s1 returned GC-B act inactive, NadD inh inactive, Neddyl block inactive and NPR1 activator inactive.
Screening Cc1ccc(S(=O)(=O)Nc2cccc(-c3ccc(N4CCCCCC4)nn3)c2)c(C)c1 returned GC-B act inactive, NadD inh 42, Neddyl block inactive, NPR1 activator inactive and NadD conf inactive.
For COc1cccc(CNC(=S)OC2CCC23CCC(c2ccccc2)CC3)c1 (configuration not stated) the results were GC-B act inactive and NPR1 activator inactive.
COC(=O)c1cc(-c2cc(Cl)cc(Cl)c2)c(=O)n2c1CCC2 was read as GC-B act inactive and NPR1 activator inactive.
For O=C1S/C(=C\c2ccc(O)c([N+](=O)[O-])c2)C(=O)N1c1ccccc1Cl the results were GC-B act inactive, NadD inh inactive, Neddyl block inactive and NPR1 activator inactive.
`COc1ccccc1N1CCN(c2ncc(C(=O)N3CCN(c4cccc(Cl)c4)CC3)c3ccccc23)CC1` gave GC-B act inactive, NadD inh 34.1, Neddyl block inactive, NPR1 activator inactive and NadD conf inactive.
`Cc1cc(-c2ccccc2)nc(N/N=C/c2ccc(O)cc2O)n1` gave GC-B act inactive, NadD inh inactive, Neddyl block inactive and NPR1 activator inactive.
O=C1NC(=Nc2ccccc2)S/C1=C\C=C\c1ccco1 was read as GC-B act inactive, NadD inh inactive, Neddyl block inactive and NPR1 activator inactive.
For O=C(c1ccc2c(=O)n(Cc3ccco3)c(=S)[nH]c2c1)N1CCN(c2ccccc2)CC1 the results were GC-B act inactive, NadD inh 28, Neddyl block inactive, NPR1 activator inactive and NadD conf inactive.
